PfGluPho inh – PfG6PD enzyme inhibitors, primary screen, biochemical, fluorescence intensity, uHTS | PfGluPho enzyme, NADPH resazurin-diaphorase fluorescence | AID 504690, 2011 | glucose-6-phosphate dehydrogenase-6-phosphogluconolactonase (Plasmodium falciparum 3D7) | 0.78% of 350,000 active | inhibition, % at 20 µM;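 active = inhibition reaching at least a set limit at 20 µM in the primary screen, cut at about 59% in these data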;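 note: 0% = DMSO wells with substrate and 100% = DMSO wells lacking glucose-6-phosphate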
MBD2 inh – inhibitors of MBD2 binding to methylated DNA, primary screen, biochemical, TR-FRET, DNA-binding domain, human | Methyl-CpG-binding domain protein 2 (Homo sapiens), Q9UBB5 | MBD2 binding to methylated oligonucleotide | AID 686964, 2013 | inhibition, % at 4.4 µM | 0.31% of 370,000 active; in the data active = inhibition above about 13%
Target sequence (Q9UBB5 whole entry, looked up, the tested form may be a part): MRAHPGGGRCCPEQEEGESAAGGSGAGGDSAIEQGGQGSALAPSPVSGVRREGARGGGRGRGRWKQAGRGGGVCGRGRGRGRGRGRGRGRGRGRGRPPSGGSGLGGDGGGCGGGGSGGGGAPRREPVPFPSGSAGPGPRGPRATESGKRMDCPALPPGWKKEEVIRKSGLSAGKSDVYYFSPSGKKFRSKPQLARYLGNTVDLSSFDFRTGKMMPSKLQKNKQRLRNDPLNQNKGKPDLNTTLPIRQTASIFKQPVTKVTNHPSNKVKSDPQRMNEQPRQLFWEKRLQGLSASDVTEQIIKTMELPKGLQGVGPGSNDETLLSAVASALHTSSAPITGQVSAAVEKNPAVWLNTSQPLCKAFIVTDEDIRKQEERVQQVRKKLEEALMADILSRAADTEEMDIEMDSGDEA
UHRF1 MBD2 ctr – UHRF1 methylated DNA binding inhibitors, primary screen, counter-screen for MBD2 inhibitor project, biochemical, TR-FRET, human UHRF1, single concentration; UHRF1 binding to methylated oligo; inhibition, % at 4.4 µM; 0.75% of 370,000 active; AID 687016, 2013; in the data active = inhibition above about 21%;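 note: UHRF1 SRA domain binding a hemimethylated CpG hairpin DNA probe; 0% = median of test compound wells and 100% = reference inhibitor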
PRMT1 inh – PRMT1 methyltransferase inhibitors, primary screen, biochemical, fluorescence polarization; Protein arginine N-methyltransferase 1 (Homo sapiens), Q99873; recombinant PRMT1, activity-based probe fluorescence polarization; inhibition, % at 2.79 µM; 1.3% of 370,000 active;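 active = inhibition above about 21% made by adding two undisclosed values, limit read from the data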
M18AAP inhibitor – PfM18AAP inhibitors, malaria aminopeptidase, primary screen, biochemical, QFRET, recombinant enzyme. H-Glu-NHMec fluorogenic cleavage. inhibition, % at 7.35 µM. 1.2% of 290,000 active;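 active = inhibition above the campaign mean inhibition over all tested compounds plus 3 SD, cut at about 28% in these data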;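 note: 0% = plate median of test compound wells and 100% = 2 mM ZnCl2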
PRMT1 inh conf – PRMT1 methyltransferase inhibitors, confirmation, biochemical, fluorescence polarization, triplicate; shares compounds with PRMT1 inh; recombinant His-PRMT1, activity-based probe fluorescence polarization; inhibition, % at 2.79 µM; 42% of 3,300 active;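 active = mean inhibition across replicates above the hit cutoff derived for the earlier primary screen, cut at about 22% in these data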
An asterisk follows results filed as active; . = not tested or not shown. An excerpt weighted towards active compounds, which were near 3.3% of everything screened.

SMILES | PfGluPho inh | MBD2 inh | UHRF1 MBD2 ctr | PRMT1 inh | M18AAP inhibitor | PRMT1 inh conf
COCCOc1ccc(C(F)(F)F)cc1NC(=O)c1ccc(C)cc1 | 35 | -7 | -4 | -1 | 1 | .
O=C(Nc1nn[nH]n1)c1cccc([N+](=O)[O-])c1 | 12 | -2 | 2 | 4 | 15 | .
C=C(C)c1cccc(C(C)(C)NC(=O)Nc2ccc(OC)nc2)c1 | -11 | 0 | 0 | 25* | -9 | 5
COc1ccc(NC(=O)CCc2ccccc2)cc1NC(=O)c1ccco1 | -3 | 3 | 4 | 5 | -9 | .
O=C(CCCC(=O)NC1CCCC1)NC1CCCC1 | -7 | -5 | 2 | -3 | 0 | .
O=C(COC(=O)CNC(=O)c1ccccc1)Nc1ccc(Cl)cc1C(F)(F)F | -4 | 5 | -1 | -2 | -5 | .
O=C(Cc1ccc(-n2cccc2)cc1)NC1CCCCC1 | 3 | 8 | 7 | 5 | -2 | .
CCOc1ccccc1NC(=O)CN(c1ccc(OC)cc1)S(=O)(=O)c1c(C)noc1C | 15 | 0 | 0 | 0 | 0 | .
O=C1NNC(c2ccccc2)=N/C1=C\c1ccco1 | -2 | 1 | -3 | 30* | 7 | 13
CN(C)CCCn1c(=S)[nH]c2ccccc2c1=O | 3 | 7 | 9 | 12 | -15 | .
Nc1c(C(=O)Nc2ccc(Br)cc2)sc2nc(-c3ccco3)ccc12 | 54 | -1 | -4 | 45* | 14 | 21
Oc1ccc(CNc2cccc(F)c2)c2cccnc12 | . | -4 | -7 | 63* | . | 48*
COc1cccc(NC(=O)c2nc(SC)ncc2Cl)c1 | -21 | -1 | -1 | 3 | 1 | .
COC(=O)c1ccc2nc(-c3ccco3)c(Cc3cccc(F)c3)n2c1 | . | 1 | 19 | 43* | . | 36*
COc1ccc(S[C@]2(C(=O)N3CCCC3)CC(=O)N(C(=O)C3CC3)[C@@H]2c2ccc(OC)cc2)cc1 | . | 3 | 0 | 38* | . | 36*
Cc1oc(=O)c(NC(=O)c2ccc(Cl)cc2)cc1C(=O)c1ccccc1 | 8 | -3 | 0 | 42* | -32 | 21
COc1ccc(S[C@]2(C(=O)N3CCCC3)CC(=O)N(P(=O)(OC)OC)[C@@H]2c2ccc(OC)cc2)cc1 | . | -10 | 1 | 8 | . | .
Cc1ccc2nc(-c3ccco3)c(Cc3ccsc3)n2c1 | . | 7 | 23* | 35* | . | 27*
COCCCn1c(=NC(=O)c2ccncc2)c(C#N)cc2c(=O)n3cccc(C)c3nc21 | -7 | -7 | -5 | 16 | 7 | .
CCN(CC)C(=O)CSc1nnc(-c2cccs2)o1 | . | -4 | 1 | 2 | . | .
C=CCOc1ccc(C2C(C(=O)c3cccs3)=C(O)C(=O)N2c2nnc(C)s2)cc1 (stereo not drawn) | -16 | -3 | -6 | 41* | 4 | 25*
COc1cc(OC)cc(C(C)c2ccc(C)cc2)c1 (stereo not drawn) | . | 4 | -1 | 1 | . | .
O=C(CCCN1C(=O)/C(=C/c2ccccc2)SC1=S)Nc1ccc(C(=O)O)c(O)c1 | -22 | -5 | 0 | -1 | 6 | .
CCc1ccc(NC(=O)C(C)Sc2nc(-c3ccco3)c(C#N)c(=O)[nH]2)cc1 (stereo not drawn) | -15 | 2 | 1 | 26* | 10 | 38*
C=CCn1c(-c2cccc(Cl)c2)n[nH]c1=S | 5 | 0 | -1 | -1 | 11 | .
SMILES | PfGluPho inh | MBD2 inh | UHRF1 MBD2 ctr | PRMT1 inh | M18AAP inhibitor | PRMT1 inh conf
O=[n+]1c2c(n([O-])c3ccccc31)CCCC2 | 16 | -6 | -2 | 76* | 4 | -2
CC(=O)NC1C(=O)N=C(SCC(=O)Nc2cccc(Cl)c2)NC1=O (stereo not drawn) | -11 | 3 | -5 | 39* | 24 | 8
CC(C)C1CC(N(C)C)=CC(=S)N1 (stereo not drawn) | . | -1 | -6 | 35* | . | 1
Cc1c(OCC(=O)N2C[C@H]3C[C@@H](C2)c2cccc(=O)n2C3)ccc2c3c(c(=O)oc12)CCCC3 | -6 | -2 | 0 | -6 | -5 | .
O=C(CC1Sc2ncnn2C1=O)Nc1ccc(Br)cc1 (stereo not drawn) | 3 | 0 | 0 | 53* | 37* | 54*
O=C(O)CNc1nc(-c2ccccc2)c2cc([N+](=O)[O-])ccc2n1 | 48 | -7 | -5 | 26* | -2 | 30*
Nc1ccccc1SC1CC(=O)N(c2ccc3c(c2)OCCO3)C1=O (stereo not drawn) | -29 | 3 | 0 | 0 | -1 | .
Cc1ccc(S(=O)(=O)c2nnn3c2nc(N2CCOCC2)c2ccccc23)cc1 | -5 | -2 | 1 | -3 | -3 | .
COc1ccc(C(=O)Nc2ccccc2C(=O)NCCN2CCOCC2)cc1OC | 9 | 9 | -2 | 25* | 2 | -2
O=C(CSc1ccc(Cl)cc1)c1ccco1 | 21 | . | . | . | 8 | .
COCc1[nH]nc2c1C(c1ccc(F)cc1)N(c1ccccc1)C2=O (stereo not drawn) | . | 0 | 1 | -3 | . | .
O=[N+]([O-])c1ccc(Cl)c(C2Nc3cccc4cccc(c34)N2)c1 | 24 | -8 | 6 | 53* | 15 | 26*
S=C(NN=C1CCCCC1=NNC(=S)N1CCOCC1)N1CCOCC1 | . | -3 | -10 | 15 | . | .
O=CNc1c(Br)cc2c(c1Br)Cc1cc(Br)ccc1-2 | -17 | -5 | -3 | 0 | . | .
Cc1cc(Br)cn2c(Cc3cccc(Cl)c3)c(C3CCCCC3)nc12 | . | 2 | 7 | 0 | . | .
C[C@H](O)[C@@H]1CN2CCc3c([nH]c4cccc(-c5ccccc5)c34)[C@@H]2C[C@@H]1N(C)C(=O)c1ccco1 | . | -10 | -5 | 7 | . | .
Cc1nnc(N=c2ssnc2Cl)o1 | 116* | 3 | -6 | 49* | . | 70*
NC(=O)c1ccc(SCC(=O)OCC(=O)NC2CCCCCCC2)c([N+](=O)[O-])c1 | 44 | -1 | -2 | 65* | . | 30*
